Assay results as given in PubChem BioAssay.
The source made the active and inactive calls. Unless noted, the rule behind the calls is not given here.

What was measured:
[1] = system: Wnt5a (protein binding on small-molecule microarray); test: Wnt5a binders on small-molecule microarray, primary screen, biophysical, 635/667 nm fluorescence (AID 1142); conditions: 635 nm fluorescence, higher = more signal;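 note: fluorescence read at 667 nm with signal to noise per printed feature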
[2] = cell viability in Huh7 cells, primary screen, cytotoxicity control for HCV replication inhibitor project, CellTiter-Glo luminescence, basal, 48 h (AID 1143); conditions: Huh7 HCV replicon, higher = more signal, called active from +8 up or from −8 down;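 note: Huh7 hepatoma cells carrying a hepatitis C replication reporter with no stimulus; test concentration not given here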
[3] = P. aeruginosa biofilm formation inhibitors, primary screen, PAO1 strain, BacTiter-Glo luminescence, LB-PBS (AID 1144); conditions: 12 h, higher = more signal
[4] = CREB reporter modulators without forskolin, primary screen, cell-based, PC12, CRE-LacZ reporter, unstimulated (AID 1145); conditions: no forskolin, luminescence, 4.5 h, higher = more signal, called active from +8 up or from −8 down
[5] = CREB reporter modulators under forskolin, primary screen, cell-based, PC12, CRE-LacZ reporter, forskolin-stimulated (AID 1146); conditions: luminescence, 4.5 h, higher = more signal, called active from +8 up or from −8 down;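 note: PC12 cells with 6xCRE LacZ reporter stimulated by forskolin 10 µM; beta-galactosidase reporter signal reflecting CREB driven transcription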
[6] = target: Streptavidin (Streptomyces avidinii) (UniProt P22629); test: streptavidin binders on small-molecule microarray, primary screen, artefact control for SMM compound annotation, biophysical, 635/667 nm fluorescence (AID 1147); conditions: streptavidin binding, higher = more signal;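 note: signal reflects streptavidin binding to arrayed compounds as a control protein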
[7] = small-molecule binders of probe aInhba, primary screen, biochemical, small-molecule microarray, 635/667 nm fluorescence (AID 1148); conditions: higher = more signal;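 note: score merges 667nm spot fluorescence with signal-to-noise for antibody binding to printed compounds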
[8] = target: Torsin-1A (Homo sapiens) (UniProt O14656); test: torsin A binders from cell lysate, primary screen, small-molecule microarray, wild-type, 635/667 nm (AID 1149); conditions: COS7 hTOR1A-WT lysate, 635 nm fluorescence, higher = more signal
[9] = target: Torsin-1A (Homo sapiens) (UniProt O14656); test: small-molecule binders of mutant TOR1A in lysate, primary screen, cell lysate, small-molecule microarray, COS7 lysate, 635/667 nm fluorescence (AID 1150); conditions: COS7 hTOR1A mutant lysate, 635 nm fluorescence, higher = more signal;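 note: score pools 667 nm emission and signal to noise measuring lysate protein binding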
[10] = system: Sonic hedgehog protein (Shh); test: small-molecule binders of Shh protein, primary screen, biochemical, small-molecule microarray, 635/667 nm fluorescence (AID 1151); conditions: small-molecule microarray binding, 635 nm fluorescence; higher = more signal;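 note: Shh protein binding to compounds spotted on small-molecule microarray slides; score combines spot fluorescence intensity with signal-to-noise across triplicate slides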
[11] = E. coli DRC41 culture turbidity changes, primary screen, E. coli filamentation inducer project, strain DRC41, OD650, 48 h (AID 1152);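 note: E. coli MC1000 strain DRC41 lacking acrAB efflux pump and sulA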; conditions: E. coli DRC41 (acrAB sulA), higher = more signal, called active from +8 up or from −8 down
[12] = small-molecule binders of probe aLefty1, primary screen, biochemical, small-molecule microarray, 635/667 nm fluorescence (AID 1153); conditions: higher = more signal;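 note: score merges spot fluorescence with signal-to-noise ratio from the scanned slide images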
[13] = PSAC antagonists in infected red cells, primary screen, cell-based, P. falciparum Indochina, OD700, 1 h (AID 1154); conditions: P. falciparum Indochina infected RBC osmotic lysis, higher = more signal, called active from +8 up or from −8 down
[14] = PSAC antagonists in infected red cells, primary screen, cell-based, P. falciparum Indochina, OD700, 2 h (AID 1155);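 note: lysis reports solute entry through the parasite surface anion channel PSAC; channel blockers reduce lysis of infected cells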; conditions: P. falciparum Indochina infected erythrocytes, osmotic lysis OD700; higher = more signal, called active from +8 up or from −8 down
[15] = osmotic lysis modulators in infected erythrocytes, primary screen, PSAC antagonist project, cell-based, P. falciparum Indochina, OD700, 3 h (AID 1156); conditions: higher = more signal, called active from +8 up or from −8 down
[16] = PSAC antagonists in infected red cells, primary screen, cell-based, P. falciparum Indochina, OD700, 18 h (AID 1157); conditions: P. falciparum Indochina infected erythrocytes, osmotic lysis OD700, 18 h; higher = more signal, called active from +8 up or from −8 down
[17] = modulators of S6 phosphorylation in cells, primary screen, cell-based, A549, cytoblot, luminescence, serum-stimulated (AID 1158); conditions: A549 phospho-S6 cytoblot, 5 h, higher = more signal;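 note: serum-stimulated A549 lung adenocarcinoma cells; signal is phosphorylated S6 detected by cytoblot immunostaining with HRP secondary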
[18] = target: NADPH oxidase 2 (Homo sapiens) (UniProt P04839); test: NOX2-dependent H2O2 signal modulators, primary screen, NOX inhibitor project, cell-based, HEK293-NOX2, PMA-stimulated, Amplex Red fluorescence (AID 1159); conditions: 45 min, higher = more signal, called active from +8 up or from −8 down; note: test concentration not given here
[19] = target: NADPH oxidase 4 (Homo sapiens) (UniProt Q9NPH5); test: NOX4-dependent H2O2 signal modulators, primary screen, NOX inhibitor project, cell-based, HEK293-NOX4, tetracycline-induced, Amplex Red fluorescence (AID 1160); conditions: 45 min, higher = more signal, called active from +8 up or from −8 down
[20] = target: NADPH oxidase 5 (Homo sapiens) (UniProt Q96PH1); test: NOX5-dependent H2O2 signal modulators, primary screen, NOX inhibitor project, cell-based, HEK293-NOX5, Amplex Red fluorescence (AID 1161); conditions: HEK293-NOX5, ionomycin, 45 min, higher = more signal
NADPH oxidase 5 (Homo sapiens), sequence (Q96PH1 whole entry, looked up): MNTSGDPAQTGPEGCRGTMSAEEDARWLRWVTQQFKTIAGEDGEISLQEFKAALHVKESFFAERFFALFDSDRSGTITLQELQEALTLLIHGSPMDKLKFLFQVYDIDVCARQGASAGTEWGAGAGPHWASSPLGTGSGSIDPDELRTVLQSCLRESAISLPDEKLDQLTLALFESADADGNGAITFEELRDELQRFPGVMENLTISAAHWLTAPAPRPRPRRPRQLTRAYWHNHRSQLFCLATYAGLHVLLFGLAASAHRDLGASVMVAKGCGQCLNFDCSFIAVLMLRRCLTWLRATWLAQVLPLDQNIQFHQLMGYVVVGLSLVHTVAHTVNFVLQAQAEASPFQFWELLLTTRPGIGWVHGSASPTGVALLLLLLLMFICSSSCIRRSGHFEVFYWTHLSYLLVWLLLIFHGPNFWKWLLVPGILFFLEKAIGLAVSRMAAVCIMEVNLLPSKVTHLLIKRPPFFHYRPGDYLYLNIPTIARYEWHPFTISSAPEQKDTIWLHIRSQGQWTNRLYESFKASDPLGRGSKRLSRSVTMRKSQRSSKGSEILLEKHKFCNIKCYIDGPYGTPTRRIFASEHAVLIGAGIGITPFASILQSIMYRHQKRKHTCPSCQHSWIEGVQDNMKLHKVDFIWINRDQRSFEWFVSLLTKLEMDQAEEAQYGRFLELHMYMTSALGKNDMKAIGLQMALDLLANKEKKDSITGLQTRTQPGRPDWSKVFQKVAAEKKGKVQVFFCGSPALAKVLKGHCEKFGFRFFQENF

Torsin-1A (Homo sapiens), sequence (O14656 whole entry, looked up): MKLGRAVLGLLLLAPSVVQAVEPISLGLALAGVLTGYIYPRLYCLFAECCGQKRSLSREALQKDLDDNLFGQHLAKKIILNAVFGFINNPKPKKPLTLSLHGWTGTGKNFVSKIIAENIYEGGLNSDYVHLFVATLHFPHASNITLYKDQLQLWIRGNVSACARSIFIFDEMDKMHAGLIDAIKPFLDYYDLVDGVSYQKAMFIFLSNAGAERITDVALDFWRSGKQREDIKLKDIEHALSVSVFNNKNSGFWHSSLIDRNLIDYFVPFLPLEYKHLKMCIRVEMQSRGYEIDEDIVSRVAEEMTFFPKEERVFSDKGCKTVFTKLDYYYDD
NADPH oxidase 2 (Homo sapiens), sequence (P04839 whole entry, looked up): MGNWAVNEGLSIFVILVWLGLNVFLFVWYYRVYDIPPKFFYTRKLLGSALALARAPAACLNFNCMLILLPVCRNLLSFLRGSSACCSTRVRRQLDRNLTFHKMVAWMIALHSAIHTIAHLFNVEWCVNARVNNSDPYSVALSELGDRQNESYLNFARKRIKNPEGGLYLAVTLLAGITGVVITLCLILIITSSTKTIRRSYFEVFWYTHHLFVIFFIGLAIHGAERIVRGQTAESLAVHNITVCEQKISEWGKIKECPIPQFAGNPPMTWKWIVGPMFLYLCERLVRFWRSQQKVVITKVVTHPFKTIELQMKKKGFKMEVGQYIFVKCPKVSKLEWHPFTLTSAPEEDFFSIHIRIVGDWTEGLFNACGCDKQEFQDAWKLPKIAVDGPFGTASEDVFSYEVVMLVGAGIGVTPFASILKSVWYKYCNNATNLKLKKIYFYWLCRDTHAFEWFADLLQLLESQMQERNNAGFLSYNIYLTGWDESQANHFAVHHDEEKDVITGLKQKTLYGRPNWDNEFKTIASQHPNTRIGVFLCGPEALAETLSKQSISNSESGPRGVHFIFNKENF
NADPH oxidase 4 (Homo sapiens), sequence (Q9NPH5 whole entry, looked up): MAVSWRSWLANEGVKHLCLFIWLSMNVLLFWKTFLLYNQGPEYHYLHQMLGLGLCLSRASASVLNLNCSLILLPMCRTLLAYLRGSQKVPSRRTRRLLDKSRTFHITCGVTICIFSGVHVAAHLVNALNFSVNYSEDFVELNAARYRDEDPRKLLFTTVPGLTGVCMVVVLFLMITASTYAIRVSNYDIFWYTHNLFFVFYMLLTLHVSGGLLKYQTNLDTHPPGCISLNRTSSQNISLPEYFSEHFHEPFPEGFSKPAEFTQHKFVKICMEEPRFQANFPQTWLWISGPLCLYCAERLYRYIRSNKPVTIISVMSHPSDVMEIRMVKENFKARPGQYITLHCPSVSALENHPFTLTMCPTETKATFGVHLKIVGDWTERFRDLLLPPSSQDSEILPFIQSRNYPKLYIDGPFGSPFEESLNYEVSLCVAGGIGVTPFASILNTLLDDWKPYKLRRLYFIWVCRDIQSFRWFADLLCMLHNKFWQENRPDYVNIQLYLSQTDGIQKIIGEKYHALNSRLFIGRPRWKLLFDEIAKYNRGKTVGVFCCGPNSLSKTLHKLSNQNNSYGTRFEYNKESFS
Streptavidin (Streptomyces avidinii), sequence (P22629 whole entry, looked up): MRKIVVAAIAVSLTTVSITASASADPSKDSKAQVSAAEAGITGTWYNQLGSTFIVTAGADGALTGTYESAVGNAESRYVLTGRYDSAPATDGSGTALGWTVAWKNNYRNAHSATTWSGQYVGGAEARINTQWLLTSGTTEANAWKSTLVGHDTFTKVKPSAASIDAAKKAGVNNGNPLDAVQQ

SMILES	composite z-score [1]	z-score [2]	z-score [3]	z-score [4]	z-score [5]	composite z-score [6]	composite z-score [7]	composite z-score [8]	composite z-score [9]	composite z-score [10]	z-score [11]	composite z-score [12]	z-score [13]	z-score [14]	z-score [15]	z-score [16]	z-score [17]	z-score [18]	z-score [19]	z-score [20]
CN1C(=O)C2C=CC(C(O)c3cccs3)N(Nc3ccccc3)C2C1=O (stereo not given)	0.455	0.593 (inactive)	-0.0101 (inactive)	0.426 (inactive)	0.711 (inactive)	0.389	0.406	0.757	0.738	0.251	-1.6 (inactive)	0.206	-0.203 (inactive)	0.65 (inactive)	-0.109 (inactive)	0.731 (inactive)	-1.19	-2 (inactive)	-4.89 (inactive)	-3.11
COCCOC(=O)N1C(=O)[C@@]2(c3cc(C#CC4=CCCCC4)ccc31)[C@H](C(=O)Nc1nc3ccccc3s1)[C@H]1C(=O)O[C@H](c3ccccc3)[C@H](c3ccccc3)N1[C@@H]2c1ccc(OCCO)cc1	0.575	-1.49 (inactive)	-1.07 (inactive)	-0.258 (inactive)	-0.47 (inactive)	0.986	-0.0221	0.256	0.254	1.5	-1.56 (inactive)	-0.333	2.63 (inactive)	1.23 (inactive)	-0.218 (inactive)	1.59 (inactive)	-0.145	1.01 (inactive)	0.101 (inactive)	0.468
O=C1c2ccccc2[C@@]2(Cc3ccccc3N(CC(F)(F)F)C2=O)[C@H](c2ccc(CO)cc2)N1Cc1ccccc1Cl	0.125	0.289 (inactive)	-0.165 (inactive)	-0.141 (inactive)	-1.11 (inactive)	0.0272	-0.0256	0.0329	0.293	1.42	0.606 (inactive)	-0.677	0.902 (inactive)	0.638 (inactive)	0.955 (inactive)	0.5 (inactive)	0.258	0.0997 (inactive)	-0.991 (inactive)	-0.826
COc1cc2c(cc1O)C=[N+](Cc1cccc(OC(F)(F)F)c1)CC2	-0.141	-2.11 (inactive)	-0.28 (inactive)	-0.401 (inactive)	-0.583 (inactive)	-0.535	-0.127	0.955	0.284	-0.0245	0.272 (inactive)	-0.464	3.05 (inactive)	-1.25 (inactive)	-0.747 (inactive)	-2.03 (inactive)	0.818	-4.18 (inactive)	-2.56 (inactive)	-3.06
COCCCN1C(=O)[C@@]2(c3ccc([N+](=O)[O-])cc3)CC(=O)N(C3CCCCC3)[C@@H]2c2ccc(CO)cc21	-0.0976	-0.253 (inactive)	0.0798 (inactive)	-0.761 (inactive)	-0.593 (inactive)	-0.226	-0.214	0.0116	-0.289	1.41	-0.0972 (inactive)	-0.35	-0.141 (inactive)	-0.063 (inactive)	-0.382 (inactive)	0.0583 (inactive)	-0.495	-2.14 (inactive)	-1.3 (inactive)	-0.379
